Measured values from PubChem BioAssay (EPA / NIEHS).
Activity calls are given as the source filed them. Rule for the calls: active = hit-call score of the fitted dose curve at least 0.9, where 1 is the maximum; inactive = score below 0.9.

What was measured:
[1] = ATG_E_Box_CIS: Attagene CIS-FACTORIAL HepG2 Assay for human Enhancer Box (E-box) (AID 2282936); conditions: HepG2 E-box cis-reporter transcription, actives raise or lower the signal
Outline: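 Cells: HepG2 (human liver), transient MRTU transfection. Exposure 24 h. RNA → oligo(dT) RT → PCR → 6-FAM label → HpaI → CE. Activity fitted both directions relative to DMSO.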

[2] = ATG_M_61_CIS: Attagene CIS-FACTORIAL HepG2 Assay for M61 Transcription Factor (Internal Marker) (AID 2282937); conditions: HepG2 Attagene CIS-FACTORIAL M61 internal marker reporter; actives raise or lower the signal
Outline: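 Readout: fluorescent reporter mRNA fragments resolved by capillary electrophoresis after RT-PCR. Transiently transfected human HepG2 cells carried MRTU constructs reporting endogenous TF activity; 24 h chemical exposure; gain or loss of signal fitted relative to DMSO.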

[3] = ATG_EGR_CIS: Attagene CIS-FACTORIAL HepG2 Assay for human Early Growth Response 1 (EGR1) (AID 2282938); conditions: HepG2 Attagene CIS-FACTORIAL EGR reporter mRNA; actives raise or lower the signal
Outline: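 Read-out: fluorescent reporter-mRNA fragments resolved by capillary electrophoresis after RT-PCR, 24 h post-dose in transiently transfected HepG2. Endogenous transcription-factor activity reported via cis-element-regulated reporter units; gain or loss fitted relative to DMSO.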

[4] = ATG_M_19_CIS: Attagene CIS-FACTORIAL HepG2 Assay for M19 Transcription Factor (Internal Marker) (AID 2282939); conditions: HepG2 Attagene CIS-FACTORIAL M19 internal marker reporter; actives raise or lower the signal
Outline: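 In this multiplexed cell assay, transiently transfected HepG2 reporter units report endogenous transcription-factor activity; after 24 hours of treatment, labelled reporter cDNA fragments are quantified by capillary electrophoresis and fitted bidirectionally against DMSO.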

[5] = ATG_ERE_CIS: Attagene CIS-FACTORIAL HepG2 Assay for Estrogen Response Element (ERE) (AID 2282940); conditions: HepG2 ERE cis-reporter, Attagene RNA transcript; actives raise or lower the signal
Outline: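 Measuring endogenous transcription factor output, the assay doses transfected HepG2 cells for 24 hours and quantifies reporter transcripts by fluorescent RT-PCR and capillary electrophoresis, with DMSO as baseline.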

[6] = ATG_Ets_CIS: Attagene CIS-FACTORIAL HepG2 Assay for human Erythroblast Transformation Specific (ETS) (AID 2282941); conditions: HepG2 ETS cis-reporter transcription, actives raise or lower the signal
Outline: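 Steps: transfect HepG2 with multiple reporter units; treat compound 24 h; isolate RNA, DNase-treat, reverse-transcribe; PCR-amplify, label with 6-FAM, digest with HpaI; separate by capillary electrophoresis. Activity fitted both directions versus DMSO.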

[7] = biological target: Hepatocyte nuclear factor 3-beta (Homo sapiens) (UniProt Q9Y261); assay: ATG_FoxA2_CIS: Attagene CIS-FACTORIAL HepG2 Assay for human Forkhead box A2 (FOXA2) (AID 2282942); conditions: HepG2 cis-reporter transcription factor activity, 24 h; actives raise or lower the signal
Outline: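 Readout: fluorescent reporter transcripts resolved by capillary electrophoresis after RT-PCR. Transiently transfected HepG2, 24 h compound exposure, endogenous TF activity at cis promoter elements. Gain or loss of signal fitted relative to DMSO.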

[8] = ATG_FoxO_CIS: Attagene CIS-FACTORIAL HepG2 Assay for human Forkhead box O (FoxO) (AID 2282943); conditions: HepG2 Attagene cis-reporter, FoxO element, mRNA; actives raise or lower the signal
Outline: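 Endogenous transcription factor activity read from multiplexed cis-promoter reporter transcripts in transiently transfected HepG2, 24 h after dosing. Reporter RNA measured via RT-PCR plus capillary electrophoresis of FAM-labeled products; gain or loss relative to DMSO.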

[9] = ATG_GATA_CIS: Attagene CIS-FACTORIAL HepG2 Assay for human GATA Binding Protein (AID 2282944); conditions: HepG2 GATA cis-element reporter, Attagene multiplex mRNA; actives raise or lower the signal
Outline: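 Measures endogenous transcription factor-driven reporter mRNA in HepG2 cells transiently carrying cis-regulated constructs. 24 h dosing; RNA via oligo(dT) reverse transcription, PCR, HpaI digestion, capillary electrophoresis; fitted relative to DMSO.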

[10] = ATG_GLI_CIS: Attagene CIS-FACTORIAL HepG2 Assay for human Zinc Finger Protein GLI1 (AID 2282945); conditions: HepG2, Attagene cis-factorial reporter mRNA, GLI element; actives raise or lower the signal
Outline: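 Bidirectional curve fits relative to DMSO, using reporter mRNA levels from RT-PCR plus capillary electrophoresis. Cells were HepG2 transiently carrying cis-regulated reporter constructs, harvested 24 h after dosing.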

[11] = ATG_GRE_CIS: Attagene CIS-FACTORIAL HepG2 Assay for human Glucocorticoid Response Elements (GRE) (AID 2282947); conditions: HepG2 GRE cis-reporter, Attagene multiplex mRNA; actives raise or lower the signal
Outline: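 Transient MRTU transfection of human HepG2 liver cells; cis-regulated reporters report endogenous factors. 24 h dosing → RNA isolation → RT-PCR → 6-FAM primer extension → HpaI cut → CE fragment analysis. Bidirectional fit, DMSO negative control.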

[12] = ATG_ISRE_CIS: Attagene CIS-FACTORIAL HepG2 Assay for human Interferon Regulatory Factor 1 (IRF1) binding to an Interferon-Stimulated Response Element (ISRE) (AID 2282948); conditions: HepG2 ISRE cis-reporter (Attagene), mRNA transcription readout; actives raise or lower the signal
Outline: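 Transfected HepG2 (multiple reporter transcription units, cis elements) dosed 24 h. RNA → oligo(dT) RT → PCR → 6-FAM primer extension → HpaI → CE. DMSO = negative control/baseline.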

[13] = ATG_M_32_CIS: Attagene CIS-FACTORIAL HepG2 Assay for M32 Transcription Factor (Internal Marker) (AID 2282949); conditions: HepG2 Attagene cis-factorial M32 reporter, mRNA; actives raise or lower the signal;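 note: background control marker of the multiplexed CIS panel rather than a real target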
Outline: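 Fluorescent capillary electrophoresis peaks of HpaI-digested, FAM-labelled RT-PCR reporter products give the signal. Source: transiently transfected human liver HepG2 cells, 24 h after chemical dosing; bidirectional fitting against DMSO.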

[14] = ATG_M_06_CIS: Attagene CIS-FACTORIAL HepG2 Assay for M06 Transcription Factor (Internal Marker) (AID 2282950); conditions: HepG2 Attagene CIS-FACTORIAL M06 internal marker reporter; actives raise or lower the signal
Outline: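 One of many multiplexed endpoints: HepG2 reporter mRNA after 24 h dosing, detected by RT-PCR and capillary electrophoresis fluorescence; gain or loss of signal analysed against DMSO.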

[15] = biological target: Hypoxia-inducible factor 1-alpha (Homo sapiens) (UniProt Q16665); assay: ATG_HIF1a_CIS: Attagene CIS-FACTORIAL HepG2 Assay for human Hypoxia Inducible Factor 1 (HIF1A) (AID 2282951); conditions: HepG2 Attagene cis-factorial HIF1a reporter transcription; actives raise or lower the signal
Outline: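 RT-PCR/capillary electrophoresis fluorescence readout of reporter transcripts from endogenous-TF-driven cis elements in transfected HepG2 cells, 24 h exposure; activity fitted in both directions against DMSO controls.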

[16] = biological target: Hepatocyte nuclear factor 6 (Homo sapiens) (UniProt Q9UBC0); assay: ATG_HNF6_CIS: Attagene CIS-FACTORIAL HepG2 Assay for human Hepatocyte Nuclear Factor 6 (HNF6) (AID 2282952); conditions: HepG2 Attagene cis-factorial HNF6 reporter transcription; actives raise or lower the signal
Outline: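 HepG2 cells transiently transfected with cis-element-driven multiple reporter transcription units, dosed 24 h; reporter mRNA quantified by RT-PCR, FAM primer extension, HpaI digestion and capillary electrophoresis; bidirectional fit versus DMSO baseline.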

[17] = biological target: Heat shock factor protein 1 (Homo sapiens) (UniProt Q00613); assay: ATG_HSE_CIS: Attagene CIS-FACTORIAL HepG2 Assay for human Heat Shock Transcription Factor 1 (HSE) (AID 2282953); conditions: HepG2 HSE cis-reporter, Attagene RNA transcription; actives raise or lower the signal
Outline: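 Using HepG2 with transfected cis-driven reporter constructs, compound effects on endogenous factor activity are scored as reporter mRNA change at 24 h. Detection: RT-PCR, HpaI digestion, capillary electrophoresis; bidirectional fitting to DMSO.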

[18] = ATG_PBREM_CIS: Attagene CIS-FACTORIAL HepG2 Assay for human Phenobarbital-responsive Enhancer Module (PBREM) (AID 2282955); conditions: HepG2 PBREM cis-reporter, Attagene multiplexed transcription; actives raise or lower the signal
Outline: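 Reporter mRNA read by RT-PCR, 6-FAM primer extension, HpaI digestion and capillary electrophoresis. Transfected HepG2 cells, 24 h compound exposure. Gain or loss of signal fitted bidirectionally relative to DMSO baseline.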

[19] = ATG_MRE_CIS: Attagene CIS-FACTORIAL HepG2 Assay for human Metal Responsive Element (MRE) (AID 2282954); conditions: HepG2 MRE cis-reporter transcription, Attagene multiplex; actives raise or lower the signal
Outline: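 Transient MRTU transfection of HepG2 (FuGene 6); 24 h dosing; total RNA → oligo(dT) RT, PCR, 6-FAM primer extension, HpaI cut, CE. Bidirectional fit vs DMSO.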

Measured: AC50

Heat shock factor protein 1 (Homo sapiens), sequence (Q00613 whole entry, looked up): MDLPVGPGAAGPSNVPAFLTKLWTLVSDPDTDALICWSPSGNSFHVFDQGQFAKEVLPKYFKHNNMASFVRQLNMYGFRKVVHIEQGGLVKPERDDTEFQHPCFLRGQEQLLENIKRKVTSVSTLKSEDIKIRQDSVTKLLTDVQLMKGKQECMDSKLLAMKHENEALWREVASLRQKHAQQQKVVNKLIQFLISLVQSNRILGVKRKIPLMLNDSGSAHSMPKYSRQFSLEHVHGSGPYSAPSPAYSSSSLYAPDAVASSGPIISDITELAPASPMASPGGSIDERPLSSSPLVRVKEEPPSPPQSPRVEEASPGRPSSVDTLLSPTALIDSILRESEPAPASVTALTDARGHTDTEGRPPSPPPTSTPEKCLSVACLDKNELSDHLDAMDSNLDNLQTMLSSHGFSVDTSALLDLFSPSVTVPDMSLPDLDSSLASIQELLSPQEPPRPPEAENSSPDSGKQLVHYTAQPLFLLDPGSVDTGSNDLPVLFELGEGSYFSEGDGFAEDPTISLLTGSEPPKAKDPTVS
Hepatocyte nuclear factor 3-beta (Homo sapiens), sequence (Q9Y261 whole entry, looked up): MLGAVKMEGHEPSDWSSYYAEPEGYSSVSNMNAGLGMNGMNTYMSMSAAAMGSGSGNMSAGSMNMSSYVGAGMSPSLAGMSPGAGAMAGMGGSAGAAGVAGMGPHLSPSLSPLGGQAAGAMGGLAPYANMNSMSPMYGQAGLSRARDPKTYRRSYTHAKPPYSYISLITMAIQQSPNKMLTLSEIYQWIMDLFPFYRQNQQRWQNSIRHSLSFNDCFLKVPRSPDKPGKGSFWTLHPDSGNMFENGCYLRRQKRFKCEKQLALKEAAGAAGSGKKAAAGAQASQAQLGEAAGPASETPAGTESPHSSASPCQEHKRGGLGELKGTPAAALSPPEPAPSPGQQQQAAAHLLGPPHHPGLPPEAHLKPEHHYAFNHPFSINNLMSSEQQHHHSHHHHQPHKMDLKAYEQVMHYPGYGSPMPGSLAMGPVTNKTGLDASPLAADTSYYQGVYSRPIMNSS
Hypoxia-inducible factor 1-alpha (Homo sapiens), sequence (Q16665 whole entry, looked up): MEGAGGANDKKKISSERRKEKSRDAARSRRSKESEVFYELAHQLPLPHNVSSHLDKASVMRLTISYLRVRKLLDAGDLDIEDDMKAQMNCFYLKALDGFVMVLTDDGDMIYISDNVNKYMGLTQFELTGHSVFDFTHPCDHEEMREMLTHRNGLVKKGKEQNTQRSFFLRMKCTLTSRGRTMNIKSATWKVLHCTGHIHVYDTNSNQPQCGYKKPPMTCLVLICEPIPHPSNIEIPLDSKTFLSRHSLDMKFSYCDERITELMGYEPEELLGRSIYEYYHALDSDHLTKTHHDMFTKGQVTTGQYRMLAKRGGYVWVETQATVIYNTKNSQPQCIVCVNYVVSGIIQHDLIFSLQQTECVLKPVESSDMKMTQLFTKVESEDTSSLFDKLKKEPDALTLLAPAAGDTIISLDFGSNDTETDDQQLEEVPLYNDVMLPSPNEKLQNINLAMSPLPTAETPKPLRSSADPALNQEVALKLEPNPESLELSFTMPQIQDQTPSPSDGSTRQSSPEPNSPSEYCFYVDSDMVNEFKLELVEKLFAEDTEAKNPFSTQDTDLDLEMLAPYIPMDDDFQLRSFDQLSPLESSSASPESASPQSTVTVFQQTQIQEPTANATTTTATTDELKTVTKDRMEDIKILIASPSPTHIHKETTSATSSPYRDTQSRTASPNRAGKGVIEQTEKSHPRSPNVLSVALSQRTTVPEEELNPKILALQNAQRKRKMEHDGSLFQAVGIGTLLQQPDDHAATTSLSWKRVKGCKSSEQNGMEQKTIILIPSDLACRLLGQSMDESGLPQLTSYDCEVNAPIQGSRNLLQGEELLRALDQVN
Hepatocyte nuclear factor 6 (Homo sapiens), sequence (Q9UBC0 whole entry, looked up): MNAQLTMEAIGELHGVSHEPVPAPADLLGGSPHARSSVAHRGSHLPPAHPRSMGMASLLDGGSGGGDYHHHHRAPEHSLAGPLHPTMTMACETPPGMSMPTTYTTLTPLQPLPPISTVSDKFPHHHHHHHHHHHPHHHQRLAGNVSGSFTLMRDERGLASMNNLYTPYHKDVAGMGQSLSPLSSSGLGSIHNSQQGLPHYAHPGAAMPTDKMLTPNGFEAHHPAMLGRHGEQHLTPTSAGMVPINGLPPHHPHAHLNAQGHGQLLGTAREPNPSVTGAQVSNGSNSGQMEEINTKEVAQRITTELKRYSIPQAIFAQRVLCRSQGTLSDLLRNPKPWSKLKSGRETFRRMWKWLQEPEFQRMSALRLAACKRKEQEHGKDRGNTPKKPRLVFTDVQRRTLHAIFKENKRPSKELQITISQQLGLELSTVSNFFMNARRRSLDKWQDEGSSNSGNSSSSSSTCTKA

CC(C)(C)C1CCCCC1=O (stereo not drawn)
not listed: [19]
inactive: all other assays above

Cc1ccc([N+](=O)[O-])cc1S(=O)(=O)O
active: [8] 153 µM
not listed: [17] | [18] | [19]
inactive: all other assays above

NC(CO)(CO)CO
inactive: all assays above

C=CC(C)(CCC=C(C)C)OC(=O)CC(C)C (stereo not drawn)
active: [5] 74.1 µM | [12] 147 µM | [19] 148 µM
not listed: [17]
inactive: all other assays above

O=S(=O)(O)c1ccc2cc(O)c(S(=O)(=O)O)cc2c1
active: [12] 160 µM | [15] 171 µM | [19] 169 µM
inactive: all other assays above

C=C(C)[C@@H]1CCC2=CCC[C@@H](C)[C@]2(C)C1
active: [5] 57.2 µM | [19] 155 µM
inactive: all other assays above

OC1CCCCCCCCCCC1
active: [5] 26.4 µM
not listed: [19]
inactive: all other assays above

O=C(Oc1ccccc1)c1ccc2ccccc2c1O
active: [1] 37.2 µM | [3] 48.7 µM | [5] 31.2 µM | [15] 34.6 µM | [17] 66.2 µM | [19] 57.2 µM | [18] 24.8 µM
inactive: all other assays above

Nc1ccc2cc3ccccc3cc2c1
active: [5] 8.48 µM
inactive: all other assays above

COCc1c(C(C)C)nc(C(C)C)c(/C=C/[C@@H](O)C[C@@H](O)CC(=O)O)c1-c1ccc(F)cc1
active: [19] 12.4 µM
inactive: all other assays above

N=c1ccn2c(n1)O[C@H]1[C@H](O)[C@@H](CO)O[C@H]12
not listed: [17] | [18]
inactive: all other assays above

Cc1ccccc1C
not listed: [18]
inactive: all other assays above

CCCCCCCOC(=O)CCC
inactive: all assays above

C=CC(=O)OCCOC(=O)C=C
active: [1] 27.3 µM | [3] 27.4 µM | [6] 27.2 µM | [12] 25.6 µM | [19] 27.5 µM
inactive: all other assays above

CC(C)CC(O)Cc1ccccc1 (stereo not drawn)
not listed: [19]
inactive: all other assays above

O=C(c1ccccc1)c1ccc(O)c(O)c1O
active: [5] 27 µM | [15] 61.2 µM
not listed: [18]
inactive: all other assays above
